From PubChem BioAssay (Tox21) come the findings set out here.

Test [1] can be described thus: Human pregnane X receptor (PXR) small molecule agonists, qHTS cell viability counter screen (AID 1346977). Also: nearly all actives have a fitted effect of over 50% in size. Also: potency is read from the fitted curve at half-maximal effect. The method, boiled down:
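In each well, the PXR reporter HepG2 line was checked for viability: CellTiter-Fluor reagent added 23hr post-dosing, fluorescence read after 1hr incubation at 37C.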
A general note: In qHTS, concentration-response curves come from the screen itself.

Test [2] in a line: Caspase-3/7 induction in HepG2 cells by small molecules, qHTS assay (AID 1346978). Also: nearly all actives have a fitted effect of over 15% in size. In a few lines: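 Caspase-3/7 induction was measured by Caspase-Glo 3/7 luminescence (30 min, room temperature) after a 17 hr compound exposure of wild-type HepG2 cells seeded at 2,000 per well and pre-incubated 5 hr.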
Test [3] in a line: Caspase-3/7 induction in CHO-K1 cells by small molecules, qHTS cell viability counter screen (AID 1346979). Also: nearly all actives have a fitted effect of over 35% in size. Also: potency is read from the fitted curve at half-maximal effect. The method, boiled down:
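Following a 5hr settling period, CHO-K1 cells at 1,500 per well received DMSO-dissolved compounds. Cell viability was quantified 16hr later by CellTiter-Fluor fluorescence, measured after 1hr with reagent at 37C.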

The nature of test [4]: Caspase-3/7 induction in CHO-K1 cells by small molecules, qHTS assay (AID 1346980). Also: nearly all actives have a fitted effect of over 15% in size. The method, boiled down:
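Luminescent Caspase-Glo 3/7 read (30min, room temperature) quantified apoptosis induction. Cells were wild-type CHO-K1, treated with compound for 17hr at 37 C and 5% CO2.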

Test [5] is described as follows: Caspase-3/7 induction in HepG2 cells by small molecules, qHTS cell viability counter screen (AID 1346981). Also: nearly all actives have a fitted effect of over 30% in size. Also: potency is read from the fitted curve at half-maximal effect. In a few lines:
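Fluorescence read-out of live-cell protease activity (CellTiter-Fluor) after 1 hr with reagent. This was measured in the same wells as the caspase-3/7 luminescence, on HepG2 cells exposed to DMSO-dissolved compounds for 16 hr at 37 C.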

In test [6] the target is Nuclear receptor subfamily 1 group I member 2 (Homo sapiens) (UniProt O75469). Description: Human pregnane X receptor (PXR) small molecule agonists, qHTS assay (AID 1346982). Also: nearly all actives have a fitted effect of over 35% in size. Also: potency is read from the fitted curve at half-maximal effect. In a few lines:
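HepG2 PXR-Luc reporter line, 5% charcoal-stripped FBS; 5 hr pre-incubation, compound (DMSO) 24 hr at 37 C/5% CO2; ONE-Glo 30 min RT; luminescence read-out.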

In test [7] the target is Nuclear receptor subfamily 1 group I member 2 (Rattus norvegicus) (UniProt Q9R1A7). The test is described as follows: Rat pregnane X receptor (rPXR) activation by small molecules, qHTS assay (AID 1346983). Also: nearly all actives have a fitted effect of over 20% in size. Also: potency is read from the fitted curve at half-maximal effect. The note with it: rPXR luciferase reporter cells, One-Glo luminescence, 24 h; max activation: stronger effect = higher value. In a few lines:
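Luminescent readout (One-Glo luciferase, 30 min room temperature) followed 24 hr compound treatment at 37 C of rPXR cells plated 2,000 per well and preincubated 5hr; qHTS format with compounds delivered in DMSO.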

For test [8], the target named is Nuclear receptor subfamily 1 group I member 2 (Homo sapiens) (UniProt O75469). Description: CYP3A4 induction through human pregnane X receptor (PXR) by small molecules, qHTS assay (AID 1346984). Also: nearly all actives have a fitted effect of over 40% in size. In a few lines:
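HepG2-derived DPX-2 line carrying PXR plus a CYP3A4-promoter luciferase reporter; cells plated 5 hr, compound-exposed 24 hr at 37C. CYP3A4 activity probed with 3uM (final) Luciferin-IPA for 3hr, then luciferase read after One-Glo.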

For test [9] the target is unchanged. Description: Human pregnane X receptor (PXR) activation by small molecules, qHTS assay (AID 1346985). Also: nearly all actives have a fitted effect of over 40% in size. In a few lines: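 DPX-2 cells (HepG2 co-transfected with a PXR response element and a CYP3A4-promoter luciferase construct) were seeded at 2,000 per well, rested 5 hr at 37C, then exposed to DMSO-dissolved compounds for 24 hr. Activation was read as luciferase luminescence.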

Test [10] concerns the target Cytochrome P450 2D6 (Homo sapiens) (UniProt P10635). The test is described as follows: Cytochrome P450 Family 2 Subfamily D Member 6 (CYP2D6) small molecule antagonists: luciferase reporter qHTS assay (AID 1671196). Also: nearly all actives have a fitted effect of over 50% in size. Also: potency is read from the fitted curve at half-maximal effect. In a few lines:
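Luminogenic proluciferin substrate, CYP2D6 enzyme; 10 min RT preincubation with compound, NADPH regeneration system added, 1 h RT. Stop/detection reagent, 20 min RT, luminescence read (RLU). Signal proportional to CYP activity.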

Test [11] has as its target Cytochrome P450 2C19 (Homo sapiens) (UniProt P33261). Description: Cytochrome P450 Family 2 Subfamily C Member 19 (CYP2C19) small molecule antagonists: luciferase reporter qHTS assay (AID 1671197). Also: nearly all actives have a fitted effect of over 65% in size. Also: potency is read from the fitted curve at half-maximal effect. In a few lines:
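First, compounds are pinned into enzyme-substrate mix and held 10 min at room temperature. Second, NADPH regeneration solution is added and plates incubate 1 h at 37C. Third, detection reagent is added and luminescence read after 20 min.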

The target of test [12] is Cytochrome P450 2C9 (Homo sapiens) (UniProt P11712). The test is described as follows: Cytochrome P450 Family 2 Subfamily C Member 9 (CYP2C9) small molecule antagonists: luciferase reporter qHTS assay (AID 1671198). Also: nearly all actives have a fitted effect of over 50% in size. Also: potency is read from the fitted curve at half-maximal effect. The method, boiled down: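 Enzyme-substrate mix preincubated with compound 10 min at room temperature; reaction started with NADPH regeneration solution, 1 h 37C. Luminescent luciferin product read after 20 min detection reagent.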
Sequence of Cytochrome P450 2C9 (Homo sapiens) (P11712 whole entry, looked up): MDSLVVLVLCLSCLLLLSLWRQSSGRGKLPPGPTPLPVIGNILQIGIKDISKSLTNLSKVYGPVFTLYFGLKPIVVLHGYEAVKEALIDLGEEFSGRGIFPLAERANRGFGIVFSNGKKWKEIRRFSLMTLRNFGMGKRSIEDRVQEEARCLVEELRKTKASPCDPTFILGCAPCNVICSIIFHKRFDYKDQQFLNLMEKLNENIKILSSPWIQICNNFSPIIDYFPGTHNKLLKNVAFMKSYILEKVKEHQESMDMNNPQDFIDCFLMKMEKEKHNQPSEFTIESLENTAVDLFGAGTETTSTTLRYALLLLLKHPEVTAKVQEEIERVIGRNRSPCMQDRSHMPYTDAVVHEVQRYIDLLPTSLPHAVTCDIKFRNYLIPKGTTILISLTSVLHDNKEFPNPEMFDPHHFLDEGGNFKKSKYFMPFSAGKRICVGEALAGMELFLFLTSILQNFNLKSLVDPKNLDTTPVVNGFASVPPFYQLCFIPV
A general note: A reporter such as luciferase makes a cellular process visible.

Test [13] has as its target Cytochrome P450 1A2 (Homo sapiens) (UniProt P05177). The test is described as follows: Cytochrome P450 Family 1 Subfamily A Member 2 (CYP1A2) small molecule antagonists: luciferase reporter qHTS assay (AID 1671199). Also: nearly all actives have a fitted effect of over 50% in size. Also: potency is read from the fitted curve at half-maximal effect. The method, boiled down: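 Luminescence readout (relative luminescence units) after luciferin detection reagent, 20 min RT. Preceded by 1 h room-temperature CYP1A2 reaction with NADPH regeneration solution following 10 min compound preincubation with enzyme and proluciferin substrate. Furafylline positive control.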

The target in test [14] is Voltage-gated inwardly rectifying potassium channel KCNH2 (Homo sapiens) (UniProt Q12809). The test is described as follows: Human Ether-a-go-go-Related Gene (hERG) channel small molecule antagonists: fluorescence cell-based qHTS assay (AID 1671200). Also: nearly all actives have a fitted effect of over 50% in size. Also: potency is read from the fitted curve at half-maximal effect. The method, boiled down:
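In this thallium-flux screen, overnight-cultured U2OS cells bearing the channel are dye-loaded in darkness for an hour, rested 10 min at room temperature, and then monitored kinetically at 480/540 nm for two minutes post-stimulus.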
A general note: Block of hERG is tested as a sign of cardiac risk.

Test [15] deals with Cytochrome P450 3A4 (Homo sapiens) (UniProt P08684). The test is described as follows: Cytochrome P450 Family 3 Subfamily A Member 4 (CYP3A4) small molecule antagonists: luciferase reporter qHTS assay (AID 1671201). In a few lines:
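CYP3A4 activity was followed with a P450-Glo proluciferin substrate. Test compounds in DMSO were preincubated 10 min; NADPH regeneration then ran 1 h, and light output was read 20 min after detection reagent.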

“And” between values parts separate entries of the source, which are not always exact repeats. Equal values may be shown once. Results filed as inconclusive are left out. Where a structure was tested more than once in an assay, its records may differ in their call. The source made the active and inactive calls. Calls follow the shape of the dose curve; as a rule, active = well fitted curve in the direction sought with a large enough effect in the repeat runs; inconclusive = weak or mixed curves; inactive = no such curve, though single readings can be large; an effect the other way counts as inactive or inconclusive.
% is scaled to controls: 0 for no effect and ±100 for the full control effect.

Sequence of Cytochrome P450 1A2 (Homo sapiens) (P05177 whole entry, looked up): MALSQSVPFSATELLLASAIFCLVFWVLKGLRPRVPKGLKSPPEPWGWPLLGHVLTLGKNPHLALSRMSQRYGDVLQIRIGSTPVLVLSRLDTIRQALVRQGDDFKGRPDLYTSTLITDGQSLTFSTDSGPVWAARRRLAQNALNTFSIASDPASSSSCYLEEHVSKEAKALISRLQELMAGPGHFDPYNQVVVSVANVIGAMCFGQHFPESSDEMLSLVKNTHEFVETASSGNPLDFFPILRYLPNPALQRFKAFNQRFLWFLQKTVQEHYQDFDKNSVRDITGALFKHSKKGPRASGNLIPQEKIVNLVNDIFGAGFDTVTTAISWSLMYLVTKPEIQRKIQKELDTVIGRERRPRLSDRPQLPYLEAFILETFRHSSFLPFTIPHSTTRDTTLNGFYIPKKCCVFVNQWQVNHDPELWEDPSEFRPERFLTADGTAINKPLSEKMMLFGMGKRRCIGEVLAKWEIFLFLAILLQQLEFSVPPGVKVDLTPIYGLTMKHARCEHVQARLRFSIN
Sequence of Cytochrome P450 2D6 (Homo sapiens) (P10635 whole entry, looked up): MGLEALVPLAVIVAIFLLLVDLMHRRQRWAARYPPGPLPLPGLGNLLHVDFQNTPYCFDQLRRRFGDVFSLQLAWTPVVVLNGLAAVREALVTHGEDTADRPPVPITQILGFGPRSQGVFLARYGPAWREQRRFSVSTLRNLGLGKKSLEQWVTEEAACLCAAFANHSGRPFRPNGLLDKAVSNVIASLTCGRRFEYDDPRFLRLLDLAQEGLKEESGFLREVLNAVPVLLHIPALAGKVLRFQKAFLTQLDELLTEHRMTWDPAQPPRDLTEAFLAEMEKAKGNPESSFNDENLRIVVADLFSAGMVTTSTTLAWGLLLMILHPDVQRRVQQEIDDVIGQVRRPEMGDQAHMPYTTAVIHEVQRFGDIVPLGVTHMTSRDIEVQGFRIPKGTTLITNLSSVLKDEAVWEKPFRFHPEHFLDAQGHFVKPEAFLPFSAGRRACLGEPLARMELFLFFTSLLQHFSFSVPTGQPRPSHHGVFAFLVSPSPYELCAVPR
Sequence of Voltage-gated inwardly rectifying potassium channel KCNH2 (Homo sapiens) (Q12809 whole entry, looked up): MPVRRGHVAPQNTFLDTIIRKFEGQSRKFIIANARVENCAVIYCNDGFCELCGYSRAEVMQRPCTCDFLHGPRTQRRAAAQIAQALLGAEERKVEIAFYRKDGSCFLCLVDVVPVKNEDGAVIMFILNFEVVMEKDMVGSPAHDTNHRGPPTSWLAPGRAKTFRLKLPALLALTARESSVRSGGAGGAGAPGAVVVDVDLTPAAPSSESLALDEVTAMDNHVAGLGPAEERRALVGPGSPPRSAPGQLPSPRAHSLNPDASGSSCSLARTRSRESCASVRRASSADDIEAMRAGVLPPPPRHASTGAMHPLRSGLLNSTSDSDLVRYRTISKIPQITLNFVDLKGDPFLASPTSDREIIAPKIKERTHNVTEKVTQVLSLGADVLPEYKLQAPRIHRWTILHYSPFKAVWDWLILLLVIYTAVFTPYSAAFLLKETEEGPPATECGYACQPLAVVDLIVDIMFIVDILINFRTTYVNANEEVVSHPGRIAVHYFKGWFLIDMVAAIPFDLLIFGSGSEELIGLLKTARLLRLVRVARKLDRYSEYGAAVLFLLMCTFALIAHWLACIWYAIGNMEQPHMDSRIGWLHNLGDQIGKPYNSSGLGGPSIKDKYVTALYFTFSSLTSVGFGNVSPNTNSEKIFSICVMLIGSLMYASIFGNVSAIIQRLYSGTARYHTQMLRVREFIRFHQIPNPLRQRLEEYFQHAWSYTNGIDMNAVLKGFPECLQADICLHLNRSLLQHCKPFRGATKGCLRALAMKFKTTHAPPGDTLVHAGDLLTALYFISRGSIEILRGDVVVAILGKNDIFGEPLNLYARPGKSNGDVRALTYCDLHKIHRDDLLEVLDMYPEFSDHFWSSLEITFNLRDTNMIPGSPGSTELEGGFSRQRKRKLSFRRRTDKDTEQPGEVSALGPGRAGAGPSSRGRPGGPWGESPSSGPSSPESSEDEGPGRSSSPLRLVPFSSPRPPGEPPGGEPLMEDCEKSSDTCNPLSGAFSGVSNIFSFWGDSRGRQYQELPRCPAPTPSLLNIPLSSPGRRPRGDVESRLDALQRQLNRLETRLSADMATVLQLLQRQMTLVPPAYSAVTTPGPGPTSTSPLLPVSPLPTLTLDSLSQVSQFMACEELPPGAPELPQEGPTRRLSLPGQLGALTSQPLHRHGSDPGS
Sequence of Nuclear receptor subfamily 1 group I member 2 (Rattus norvegicus) (Q9R1A7 whole entry, looked up): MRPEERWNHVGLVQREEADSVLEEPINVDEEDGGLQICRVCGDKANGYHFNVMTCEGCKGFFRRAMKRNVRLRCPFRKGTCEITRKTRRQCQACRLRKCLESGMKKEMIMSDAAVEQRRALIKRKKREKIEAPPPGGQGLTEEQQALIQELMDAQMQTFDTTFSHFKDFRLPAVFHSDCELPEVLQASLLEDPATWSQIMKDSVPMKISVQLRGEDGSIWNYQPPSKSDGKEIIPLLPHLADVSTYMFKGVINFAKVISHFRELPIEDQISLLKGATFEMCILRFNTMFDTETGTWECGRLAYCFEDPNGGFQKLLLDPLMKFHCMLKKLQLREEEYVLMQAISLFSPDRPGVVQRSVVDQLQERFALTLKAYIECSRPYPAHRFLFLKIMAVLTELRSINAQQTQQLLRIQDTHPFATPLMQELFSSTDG
Sequence of Cytochrome P450 3A4 (Homo sapiens) (P08684 whole entry, looked up): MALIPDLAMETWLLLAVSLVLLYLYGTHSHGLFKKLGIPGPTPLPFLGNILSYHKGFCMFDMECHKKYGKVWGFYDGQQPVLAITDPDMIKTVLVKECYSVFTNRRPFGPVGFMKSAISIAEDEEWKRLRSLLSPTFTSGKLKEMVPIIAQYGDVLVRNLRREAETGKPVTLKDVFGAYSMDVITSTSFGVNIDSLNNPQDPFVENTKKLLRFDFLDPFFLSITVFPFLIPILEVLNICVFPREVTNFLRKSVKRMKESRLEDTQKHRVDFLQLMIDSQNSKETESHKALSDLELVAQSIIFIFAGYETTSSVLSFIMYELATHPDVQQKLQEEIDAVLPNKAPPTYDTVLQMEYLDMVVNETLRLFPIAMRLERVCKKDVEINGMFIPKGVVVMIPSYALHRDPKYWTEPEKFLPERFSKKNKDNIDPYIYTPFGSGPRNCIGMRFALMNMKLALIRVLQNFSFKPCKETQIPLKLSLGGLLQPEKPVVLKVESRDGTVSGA
Sequence of Nuclear receptor subfamily 1 group I member 2 (Homo sapiens) (O75469 whole entry, looked up): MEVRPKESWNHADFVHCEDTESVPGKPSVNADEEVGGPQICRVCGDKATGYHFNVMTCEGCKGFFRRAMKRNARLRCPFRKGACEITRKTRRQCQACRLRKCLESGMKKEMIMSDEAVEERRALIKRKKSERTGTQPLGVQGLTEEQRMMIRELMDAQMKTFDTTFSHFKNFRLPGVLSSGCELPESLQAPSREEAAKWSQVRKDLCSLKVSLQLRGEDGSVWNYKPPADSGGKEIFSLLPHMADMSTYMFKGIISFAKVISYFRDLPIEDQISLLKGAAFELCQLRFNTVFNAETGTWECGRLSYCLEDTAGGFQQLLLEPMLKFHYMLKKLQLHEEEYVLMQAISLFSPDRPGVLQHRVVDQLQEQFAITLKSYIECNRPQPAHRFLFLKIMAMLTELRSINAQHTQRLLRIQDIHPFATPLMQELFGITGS
Sequence of Cytochrome P450 2C19 (Homo sapiens) (P33261 whole entry, looked up): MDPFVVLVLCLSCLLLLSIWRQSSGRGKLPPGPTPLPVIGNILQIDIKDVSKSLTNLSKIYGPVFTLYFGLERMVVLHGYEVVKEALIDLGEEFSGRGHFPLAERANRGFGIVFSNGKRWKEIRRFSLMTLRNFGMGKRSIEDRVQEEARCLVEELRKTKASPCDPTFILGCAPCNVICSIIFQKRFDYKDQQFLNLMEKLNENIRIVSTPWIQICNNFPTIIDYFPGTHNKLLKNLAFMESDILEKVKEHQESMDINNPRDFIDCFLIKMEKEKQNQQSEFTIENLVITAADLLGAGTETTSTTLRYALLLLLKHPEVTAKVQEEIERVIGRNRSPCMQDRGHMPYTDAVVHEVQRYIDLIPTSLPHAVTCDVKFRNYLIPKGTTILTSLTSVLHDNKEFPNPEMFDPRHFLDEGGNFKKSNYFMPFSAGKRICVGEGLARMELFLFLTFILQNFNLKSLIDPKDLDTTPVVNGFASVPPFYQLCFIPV

`CC(=O)OCC(=O)NCCCOc1cccc(CN2CCCCC2)c1`: the Potency entry in test [1], in [2], in test [3], in test [4], in test [5] and in [6] was “inactive” in each case. In addition, the Potency result in [8], in test [9], in test [11], in test [12], in test [13] and in test [14] was “inactive” in each case. Also, the Potency result in test [15] was “inactive”. In addition, the max activation in test [7] is -1.53% (inactive). Also, in [10], the Potency is 15.5 µM (active).
In the case of `CCCCCC#CC(=O)OC`, the Potency entry in test [1], in [2], in [3], in [4], in test [5] and in [6] was “inactive” in each case. In addition, the Potency entry in [10], in test [11], in test [13], in test [14] and in [15] was “inactive” throughout. For the same compound, the Potency in [12] is 63.3 µM (active).
Turning to `CCOC(=O)c1ccc(C#Cc2ccc3c(c2)C(C)(C)CCS3)nc1`, the Potency entry in test [1], in [2], in [3], in [4], in test [5] and in test [8] was “inactive” throughout. Further, the Potency entry in test [9], in [10], in test [11], in [12] and in test [13] was “inactive” throughout. For the same compound, the Potency in [6] is 33.5 µM (active); in test [7] it was 10 µM (active).
Take `CCOC(=O)c1ccc(OCCN2C[C@H](O)[C@@H](O)[C@H](O)[C@H]2CO)cc1`: the Potency result in test [1], in [2], in test [3], in test [4], in test [5] and in test [6] was “inactive” throughout. In addition, the Potency entry in [10], in test [11], in [12], in [14] and in [15] was “inactive” each time.
Regarding `CC(C)c1nc(CN(C)C(=O)N[C@H](C(=O)N[C@@H](Cc2ccccc2)C[C@H](O)[C@H](Cc2ccccc2)NC(=O)OCc2cncs2)C(C)C)cs1`, the Potency in [1] was 9.44 µM (active); in test [3], 23.7 µM (active); in [5], 21.1 µM (active); in [6] it was 5.96 µM (active). Besides, the Potency result in [2] and in test [4] was “inactive” throughout.
Take `NCCNCCO`: the Potency entry in test [1], in test [2], in test [3], in test [4], in [5] and in [6] was “inactive” each time. Moreover, the Potency result in [11], in test [12], in test [13], in test [14] and in test [15] was “inactive” each time. In [10], the Potency was 28.6 µM (active).
`CC(=O)Nc1cc(S(=O)(=O)O)cc2cc(S(=O)(=O)O)c(N=Nc3ccccc3)c(O)c12`: the Potency is 21.7 µM (active) in [1]; 27.3 µM (active) in test [3]; 24.3 µM (active) in [5]; 35.6 µM (active) in test [10]; 39.9 µM (active) in test [11]; 35.6 µM (active) in [12]. The Potency in test [13] is 31.7 µM (active). Further, the Potency result in test [2], in test [4], in test [6] and in test [14] was “inactive” each time.
Take `CN1CCCN=C1COC(=O)C(O)(c1ccccc1)C1CCCCC1` (stereo not given): the Potency result in test [1], in test [2], in test [3], in test [4], in test [5] and in [6] was “inactive” throughout. The Potency result in [9], in test [11], in test [12] and in test [13] was “inactive” each time. Besides, in test [7], the max activation is -0.811% (inactive). For the same compound, the Potency was 0.617 µM (active) in test [10] and 4.77 µM (active) in test [14].
Take `c1ccc2c(c1)CCc1ccccc1N2`: the Potency entry in test [1], in test [2], in [3], in test [4], in [5] and in [10] was “inactive” throughout. The Potency entry in test [14] and in test [15] was “inactive” each time. Further, the Potency in test [6] is 61.4 µM (active) and inactive; in test [11], 8 µM (active) and 8.71 µM (active); in test [12], 40.1 µM (active) and 13.8 µM (active); in [13], 7.13 µM (active) and 5.49 µM (active).
